This note sets out measurements from PubChem BioAssay AID435019 (Southern Research Specialized Biocontainment Screening …, 2010).

The structures appear in SMILES notation. Out of some 2,300 compounds screened, about 1,200 (52%) were called active. How the calls were made is not given here. The set was probably picked from earlier hits. The list shows a part of the results. Entries that show only a call come without a potency. Potency and affinity values are given separately.

This test in a line: mammalian cell cytotoxicity, dose response, cytotoxicity control for M. tuberculosis inhibitor project (AID 435019).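 Further: lower values mean fewer viable cells so more cytotoxicity.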 To be noted: cytotoxicity counter-screen; series mostly up to 40 µM. For orientation: A counterscreen serves to expose hits that act by an unwanted route or on another target.
For the compound `COc1c[nH]n(C2CCCCC2)c(=O)c1=O`, the result was inactive. The entry for `CCOc1ncccc1C(=O)OCC(=O)N1CCc2ccccc21` is “inactive”; for `CS(=O)(=O)c1ccc([C@@H](O)[C@@H](CF)NC(=O)C(Cl)Cl)cc1` it is “inactive”. The entry for `O=C(O)Cc1c[nH]c2ccc(O)cc12` is “inactive”; for `Cc1ccc(-c2cn3cccnc3n2)cc1NC(=O)c1ccc(Br)o1` it is “inactive”. The entry for `O=C(CSC1=NC(=O)C(c2ccccc2)C(=O)N1)Nc1ccccc1Cl` (centres undefined) is “inactive”.

As for `O=C(Nc1nc2nc(-c3ccccc3)cc(=O)n2[nH]1)c1ccccc1`, the call was inactive. The result for `CCOC(=O)CSc1ccc(C(=O)Nc2ccc(OC)cc2)cn1` reads “inactive”. The result for `O=C1N=C(N2CCC(Cc3ccccc3)CC2)S/C1=C/c1cn[nH]c1-c1ccccc1` reads “inactive”. The entry for `C=CCSc1n[nH]c(-c2ccc(OCCCC)cc2)n1` is “inactive”; for `CCOC(=O)c1c(C)[nH]c(N=Nc2ccc(OC)cc2)c1C` it is “inactive”. Take `Cc1ccc2nc(SCC(=O)Nc3ccc4c(c3)CCC4)[nH]c2c1`: the result was inactive. On to `O=C(CSCc1ccc([N+](=O)[O-])cc1)N/N=C/c1ccncc1`, for which the compound was classed as inactive. The result for `CCOC(=O)COc1ccc(S(=O)(=O)NCCC2=CCCCC2)cc1` reads “inactive”; that for `O=c1oc2ccccc2c2c1nc(C(F)(F)F)n2-c1ccccc1`, “inactive”; that for `CCOC(=O)c1cn[nH]c1N`, “inactive”. The entry for `CCCCc1ccc(NC(=S)N2CCN(c3ncccn3)CC2)cc1` is “inactive”.

Turning to `CC(=O)/C(=C\Nc1ccc(OCc2ccccc2)cc1)c1ccccc1`, the outcome was inactive.

Consider `CC(C)OC(=O)c1ccc(COC(=O)c2cnccn2)cc1`, for which the call was inactive. The result for `C/C(=N/NC(=O)c1ccccn1)c1c[nH]c2ccccc12` reads “inactive”; that for `CCCCCCC(=O)N/N=C/c1ccc(Br)cc1`, “inactive”; that for `CC/C(C)=N/NC(=S)NCc1ccco1`, “inactive”.

In the case of `O=C(OCC(=O)N1CCC(c2ccccc2)=N1)c1ccc(Cl)s1`, the compound was called inactive. The result for `Cc1ccc(C(=O)O/N=C(\N)c2ccc(Br)cc2)cc1C` reads “inactive”; that for `COC(=O)c1ccc(COC(=O)CCc2nc(-c3ccccc3)c(-c3ccccc3)o2)cc1`, “inactive”. The result for `Cc1cc(=O)oc2cc(OC(=O)C3CCN(C(=O)c4ccc(F)cc4)CC3)ccc12` reads “inactive”; that for `Cc1ccc(C(=O)N2N=C(CC(C)C)CC2(O)C(F)(F)F)o1` (centres undefined), “inactive”. Regarding `Nc1ccc2c(c1)Cc1ccccc1-2`, the result was inactive. The entry for `CCCC(=O)Nc1sc2c(c1C#N)CCCCC2` is “inactive”; for `CCOC(=O)CSc1nnc(-c2c[nH]c3ccccc23)o1` it is “inactive”; for `CCOC(=O)Cn1c(C)c(Br)c(=O)c2cccc(C)c21` it is “inactive”. The entry for `Cc1ccc(/C=C2\SC(N3CCCC3)=NC2=O)cc1` is “inactive”. The entry for `CN(C)C/C=C/C(=O)Nc1cccc(-c2c[nH]c3ncnc(Oc4ccc(NC(=O)CC(=O)Nc5ccc(F)cc5)cc4F)c23)c1` is “inactive”. For the compound `CSc1nsc(SCC(=O)N2CCCCC2)n1`, the call was inactive. The entry for `NNC(=S)NCc1ccc2c(c1)OCO2` is “inactive”; for `Cc1cc(NC(=O)c2noc3c2CCCC3)nn1Cc1ccc(Cl)cc1` it is “inactive”; for `CCOc1ccc(/C=N/OCC(=O)Nc2cc(C)on2)cc1` it is “inactive”. The entry for `COCCCN=C1NN=C(c2cc(C)n(Cc3ccco3)c2C)CS1` is “inactive”; for `Cc1ccc(C2=NN(C)c3nc4ccccc4n3C2)cc1` it is “inactive”.

`COc1ccc(OC)c(CN2CCN(C(=O)CNC(=O)c3ccc(C(C)(C)C)cc3)CC2)c1`: the outcome was inactive.

For `Cc1cc(NC(=O)CCN2C(=O)C3C4C=CC(C4)C3C2=O)ccc1Br` (centres undefined), the compound was classed as inactive. The entry for `COc1ccc(-c2c(C#Cc3ccsc3)c3ccccc3n2C)cc1` is “inactive”; for `CCOC(=O)c1ccc(NC(=O)C(C)Sc2nc(O)c(-c3ccccc3)c(=O)[nH]2)cc1` (centres undefined) it is “inactive”; for `O=C(Nc1ccc(C2=NCCN2)cc1)c1ccc(Cl)c(C(=O)Nc2ccc(C3=NCCN3)cc2)c1` it is “inactive”. Consider `CC(=O)c1sc(NC(=O)c2cc(=O)c3ccccc3o2)nc1C`, for which the result was inactive. Regarding `C=CCc1cccc(CNc2cnc3ccccc3c2)c1O`, the compound was called inactive. Regarding `Cc1cc(-c2cc(-c3ccccc3)on2)nc(NC2CCCC2)n1`, the outcome was inactive.

`Cc1ccsc1/C=N/Nc1ccc(F)cc1F`: the result was inactive.

Take `CC(C)(C)c1nc2sc3c(c2c(=O)o1)CCCC3`: the call was inactive. The entry for `Cc1ccc(CNC(=O)c2sc3nc4c(c(C(F)(F)F)c3c2N)CCC4)cc1` is “inactive”; for `COc1ccc(C(=O)C2CCCN(C3CSCCSC3)C2)c(C)c1` (centres undefined) it is “inactive”; for `CN(Cc1ccc(Br)cc1)C(=O)CCN1C(=O)c2cccc([N+](=O)[O-])c2C1=O` it is “inactive”. Consider `CN1C(=O)c2cccc3c(Br)ccc(c23)C1=O`, for which the result was inactive. On to `O=C(Nc1ccc(Cl)cc1)N(C1=NCCC1)c1ccc(OC(F)F)cc1`, for which the call was inactive.

`O=C(c1ccco1)N1CCN(C(=O)C2CC(c3ccc(Cl)c(Cl)c3)=NO2)CC1` (centres undefined): the compound was classed as inactive.

With `O=c1cc2[nH]c3ccccc3c(=O)n2nc1-c1ccccc1`, the compound was classed as inactive. The result for `c1ccc(-c2nc(N3CCCC3)nc3ccccc23)cc1` reads “inactive”. Consider `CN1/C(=C\C(=O)COC(=O)c2ccc([N+](=O)[O-])o2)C(C)(C)c2ccccc21`, for which the call was inactive. For the compound `CCOC(=O)N/N=C(/C)c1ccc([N+](=O)[O-])o1`, the result was inactive. The result for `CCOc1cc(C2NN=C(c3ccc(C)cc3)S2)ccc1O` (centres undefined) reads “inactive”. The entry for `N#C/C(=C1\CCCN1)c1nc(-c2ccccc2)cs1` is “inactive”; for `O=C(Nc1ccc(-n2cccc2)cc1)C1CC1` it is “inactive”. As to `Cc1ccc(NC(=O)C2C3/C=C\CCCCC32)cc1C` (centres undefined), the call was inactive. On to `COc1cccc(-n2nnc3c(=O)n(CC(=O)N4CCC(Cc5ccccc5)CC4)cnc32)c1`, for which the call was inactive. With `Cc1ccc(S(=O)(=O)NCc2ccc(C(=O)NCCCN3CCC(Cc4ccccc4)CC3)cc2)cc1`, the outcome was inactive. The entry for `CCCCCCSc1nsc(NC(=O)CC(C)C)n1` is “inactive”; for `Cc1c(OCc2ccccc2)c(=O)ccn1Cc1ccc(Cl)cc1` it is “inactive”; for `CC(=O)N1C(Nc2ccc(Cl)cc2)CCN1c1ccccc1` (centres undefined) it is “inactive”.

For `Nc1ccc2c(c1)oc1ccccc12`, the compound was called inactive.

As for `Cc1ccc(-n2[nH]c(C)c(C=Nc3ccc(S(=O)(=O)Nc4nccs4)cc3)c2=O)c(C)c1`, the compound was called inactive. The entry for `Cc1ccccc1C(=O)Nc1ccc(N(C)C)c2ccccc12` is “inactive”; for `N/C(=N\OC(=O)Nc1ccc(Cl)c(Cl)c1)c1ncc(C(F)(F)F)cc1Cl` it is “inactive”; for `CC(C)C(=O)N1CCC2(CC1)Oc1ccc(Cl)cc1C(=O)C21CC(c2ccccc2)=NO1` (centres undefined) it is “inactive”. Take `COc1ccc(C(=O)OCC(=O)c2ccc(Br)s2)c(OC)c1`: the compound was classed as inactive. The entry for `CCOC(=O)C1CCCc2c1[nH]c1c(C(N)=O)cccc21` (centres undefined) is “inactive”; for `O=C(OCc1ccccc1F)c1cnc(Cl)c(Cl)c1` it is “inactive”.

As to `O=C(OCc1ccc([N+](=O)[O-])cc1)c1cc2ccccc2oc1=O`, the result was inactive.

Consider `COc1ccccc1C1=NOC(COC(=O)c2ccc([N+](=O)[O-])cc2)C1` (centres undefined), for which the compound was classed as inactive.

Consider `CCCCS/C(N)=N/N=C/c1cc(C)ccc1O`, for which the result was inactive. The result for `Nc1ccc(Oc2ccc(F)cc2)nc1` reads “inactive”; that for `CCOC(=O)c1cc(-c2cccc([N+](=O)[O-])c2)on1`, “inactive”; that for `CNC(=S)Nc1ccc(N2CCN(c3ccc(C(F)(F)F)cn3)CC2)nc1`, “inactive”. Regarding `CCCCCCC#Cc1ccc2c(c1)COc1c3ccccc3nn1-2`, the compound was classed as inactive.

In the case of `O=C(NC1CCCCCC1)c1ccccc1-c1ccccc1`, the compound was classed as inactive.

With `COc1cc(N)c(Cl)cc1C(=O)N[C@H]1CCN(CCCOc2ccc(F)cc2)C[C@H]1OC`, the compound was classed as inactive.

Turning to `N#CC(C(=O)Nc1ccccc1)=C1Nc2ccccc2N1`, the call was inactive. The result for `Cc1ccccc1C(=O)Nc1ccccc1C(=O)NCC(C)C` reads “inactive”; that for `CSc1nc2nc3c(c(=O)n2[nH]1)CCCC3`, “inactive”. The entry for `c1ccc(CCNc2ncnc3c2cnn3-c2ccccc2)cc1` is “inactive”; for `CCSc1ncc(/C=N/Nc2ccccc2)n1C` it is “inactive”.

For `CN1/C(=C\C(=O)C[n+]2ccc(C(=O)c3ccccc3)cc2)C(C)(C)c2ccccc21`, the result was inactive. The entry for `CCCN(CC1CC1)C(=O)COC(=O)c1ccc2c(c1)C(=O)N(c1ccc(OCC)cc1)C2=O` is “inactive”. As for `CCOC(=O)c1ccc2c(c1)C(=O)N(C1CCCCC1)C2=O`, the compound was called inactive. The result for `CN(C)C=Nc1ccc2nn(-c3ccccc3)nc2c1` reads “inactive”; that for `COC(=O)CSc1[nH]c2ccc(Br)cc2c1[N+](=O)[O-]`, “inactive”. Turning to `CCOC(=O)c1csc(-c2snnc2C)n1`, the result was inactive. The result for `O=C(COC(=O)C1CC2CCCC(C1)C2=O)NNC(=O)c1ccccc1F` (centres undefined) reads “inactive”. The result for `Cn1nnc(NC(=S)NC(=O)c2ccc(-c3ccc(Br)cc3)o2)n1` reads “inactive”; that for `NC(=S)NNc1ccc(Cl)c(Cl)c1`, “inactive”; that for `Nc1ccc(C(=O)OCCCc2nc3cc4ccccc4cc3[nH]2)cc1`, “inactive”.

Regarding `COCCOC(=O)c1ccc(NC(=O)COc2ccc([N+](=O)[O-])cc2)cc1`, the compound was called inactive. `CS(=O)(=O)c1ncc(Cl)c(C(=O)Nc2ccc(OC(F)F)cc2)n1`: the compound was called inactive. The entry for `CC1CCN(C(=O)C2CCN(c3nnc(-n4cccc4)s3)CC2)CC1` is “inactive”.

As to `COCc1nnc(NC(=O)C2CC(=O)N(c3ccc(C)c(Cl)c3)C2)s1` (centres undefined), the compound was called inactive. Take `COc1ccc2c(c1)[C@@H]1[C@H](CO2)[C@H](c2ccccc2)[C@]2(C)C(=O)Nc3ccc(C)cc3C(=O)N12`: the compound was classed as inactive. The entry for `CCC(=O)c1coc2ccc(O)cc12` is “inactive”. The entry for `CCCCc1ccc(NC=C2C(=O)OC3(CCCCC3)OC2=O)cc1` is “inactive”; for `C#CCOC(=O)/C(=C/C=C/c1ccccc1)NC(=O)c1ccccc1` it is “inactive”; for `Cc1ccc(C(=O)N/C(=C/c2ccco2)C(=O)OCN2C(=O)c3ccccc3C2=O)cc1` it is “inactive”.

On to `O=C(OCn1nnc2ccccc2c1=O)C1CCCCC1`, for which the result was inactive. The result for `CN1[C@@H]2CC[C@H]1CC(OC(=O)[C@H](CO)c1ccccc1)C2` (some centres undefined) reads “inactive”; that for `CC(=O)c1cccc(NC(=S)NC2CCCCCCC2)c1`, “inactive”; that for `Cc1[nH]nc2nc3c(c(OC(=O)c4ccccc4)c12)c(=O)n(C)c(=O)n3C`, “inactive”.

As for `Cc1cc(/C=C(/C#N)c2cccc(F)c2)c(C)n1-c1cccnc1`, the compound was classed as inactive.
